According to PubChem BioAssay AID1159580 (chemical genetic matrix, 2015):
In all, about 5,500 compounds went through this assay and about 2,000 (36%) were called active. Inconclusive results (about 18%) are left out. No stated cut-off is given here; in the data, active means normalized growth mostly below about 0.91 (no sharp cut-off); inconclusive means no clear call, values can overlap the other calls; inactive means mostly above about 0.92. This is one part of the list.

Experiment: chemical genetic growth profiling, strain panel (AID 1159580);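 further: tested at 20 µM; growth read once vehicle control cultures reached saturation at 30 °C; 1 = growth at the plate median or of vehicle wells; lower values mean less growth of the strain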
Details: growth OD
[1] = S. cerevisiae deletion strains, locus YAL013W, strain DEP1, active compounds read low
[2] = S. cerevisiae deletion strains, locus YDR150W, strain NUM1, active compounds read low
[3] = S. cerevisiae deletion strains, locus YGR078C, strain PAC10, active compounds read low
[4] = S. cerevisiae deletion strains, locus YGR229C, strain SMI1, active compounds read low
[5] = S. cerevisiae deletion strains, locus YMR263W, strain SAP30, active compounds read low
[6] = S. cerevisiae deletion strains, locus YNL128W, strain TEP1, active compounds read low
[7] = S. cerevisiae deletion strains, locus YPL055C, strain LGE1, active compounds read low
[8] = S. cerevisiae deletion strains, locus YPL241C, strain CIN2, active compounds read low

Measured: normalized growth

C#CCOS(=O)OC1CCCCC1Oc1ccc(C(C)(C)C)cc1 (configuration not stated)
inactive: [1] 1.01 | S. cerevisiae deletion strains, locus YBR021W, strain FUR4, active compounds read low 1.03 | S. cerevisiae deletion strains, locus YBR229C, strain ROT2, active compounds read low 1.02 | S. cerevisiae deletion strains, locus YCL029C, strain bik1, active compounds read low 1.01 | S. cerevisiae deletion strains, locus YDL035C, strain GPR1, active compounds read low 1 | S. cerevisiae deletion strains, locus YDL074C, strain BRE1, active compounds read low 1.07 | S. cerevisiae deletion strains, locus YDL101C, strain DUN1, active compounds read low 1.02 | S. cerevisiae deletion strains, locus YDL134C, strain PPH21, active compounds read low 1.02 | S. cerevisiae deletion strains, locus YDL185W, strain tfp1, active compounds read low 0.982 | S. cerevisiae deletion strains, locus YDL192W, strain arf1, active compounds read low 1 | S. cerevisiae deletion strains, locus YDR101C, strain arx1, active compounds read low 0.987 | [2] 1.02 | S. cerevisiae deletion strains, locus YDR162C, strain NBP2, active compounds read low 1.02 | S. cerevisiae deletion strains, locus YDR318W, strain mcm21, active compounds read low 1 | S. cerevisiae deletion strains, locus YDR388W, active compounds read low 0.994 | S. cerevisiae deletion strains, locus YDR502C, strain sam2, active compounds read low 0.993 | S. cerevisiae deletion strains, locus YEL061C, strain CIN8, active compounds read low 1.01 | S. cerevisiae deletion strains, locus YER110C, active compounds read low 0.998 | S. cerevisiae deletion strains, locus YER155C, strain BEM2, active compounds read low 1.02 | S. cerevisiae deletion strains, locus YER167W, strain BCK2, active compounds read low 1.01 | S. cerevisiae deletion strains, locus YGL078C, strain dbp3, active compounds read low 0.977 | S. cerevisiae deletion strains, locus YGL086W, strain mad1, active compounds read low 1 | S. cerevisiae deletion strains, locus YGL248W, strain PDE1, active compounds read low 1.02 | [3] 1.02 | S. cerevisiae deletion strains, locus YGR135W, strain pre9, active compounds read low 1 | [4] 1.04 | S. cerevisiae deletion strains, locus YGR252W, strain gcn5, active compounds read low 0.987 | S. cerevisiae deletion strains, locus YHR030C, strain SLT2, active compounds read low 1.02 | S. cerevisiae deletion strains, locus YHR079C, strain IRE1 (second series), active compounds read low 0.994 | S. cerevisiae deletion strains, locus YHR094C, strain hxt1, active compounds read low 0.988 | S. cerevisiae deletion strains, locus YHR129C, strain ARP1, active compounds read low 1.02 | S. cerevisiae deletion strains, locus YHR200W, strain rpn10, active compounds read low 0.99 | S. cerevisiae deletion strains, locus YIL066C, strain RNR3, active compounds read low 1.02 | S. cerevisiae deletion strains, locus YIL073C, strain SPO22, active compounds read low 1.01 | S. cerevisiae deletion strains, locus YIL125W, strain kgd1, active compounds read low 0.988 | S. cerevisiae deletion strains, locus YIR030C, strain dcg1, active compounds read low 0.984 | S. cerevisiae deletion strains, locus YJL095W, strain BCK1, active compounds read low 1.02 | S. cerevisiae deletion strains, locus YJL134W, strain LCB3, active compounds read low 1.01 | S. cerevisiae deletion strains, locus YJL168C, strain set2, active compounds read low 0.989 | S. cerevisiae deletion strains, locus YJL187C, strain SWE1 (second series), active compounds read low 1.02 | S. cerevisiae deletion strains, locus YJR043C, strain POL32, active compounds read low 1.01 | S. cerevisiae deletion strains, locus YJR075W, strain HOC1, active compounds read low 1.04 | S. cerevisiae deletion strains, locus YKL009W, strain mrt4, active compounds read low 0.971 | S. cerevisiae deletion strains, locus YKL068W, active compounds read low 0.994 | S. cerevisiae deletion strains, locus YKL085W, strain MDH1 (second series), active compounds read low 0.988 | S. cerevisiae deletion strains, locus YKL085W, strain MDH1, active compounds read low 0.988 | S. cerevisiae deletion strains, locus YKL190W, strain CNB1, active compounds read low 1 | S. cerevisiae deletion strains, locus YKR001C, strain vps1, active compounds read low 0.993 | S. cerevisiae deletion strains, locus YLR039C, strain RIC1, active compounds read low 1.04 | S. cerevisiae deletion strains, locus YLR058C, strain SHM2, active compounds read low 1.02 | S. cerevisiae deletion strains, locus YLR102C, strain apc9, active compounds read low 0.983 | S. cerevisiae deletion strains, locus YLR262C, strain YPT6, active compounds read low 1.05 | S. cerevisiae deletion strains, locus YLR268W, strain sec22, active compounds read low 0.999 | S. cerevisiae deletion strains, locus YLR330W, strain CHS5, active compounds read low 1.02 | S. cerevisiae deletion strains, locus YLR342W, strain FKS1 (second series), active compounds read low 1.01 | S. cerevisiae deletion strains, locus YLR371W, strain rom2, active compounds read low 0.983 | S. cerevisiae deletion strains, locus YLR418C, strain cdc73, active compounds read low 1.02 | S. cerevisiae deletion strains, locus YML016C, strain PPZ1, active compounds read low 1.02 | S. cerevisiae deletion strains, locus YML032C, strain rad52, active compounds read low 0.986 | S. cerevisiae deletion strains, locus YML124C, strain tub3, active compounds read low 0.995 | S. cerevisiae deletion strains, locus YMR078C, strain ctf18, active compounds read low 0.996 | S. cerevisiae deletion strains, locus YMR223W, strain ubp8, active compounds read low 1 | [5] 1.03 | S. cerevisiae deletion strains, locus YMR307W, strain GAS1, active compounds read low 1.02 | S. cerevisiae deletion strains, locus YNL067W, strain RPL9B, active compounds read low 1.02 | [6] 1.02 | S. cerevisiae deletion strains, locus YNL153C, strain GIM3, active compounds read low 1.02 | S. cerevisiae deletion strains, locus YNL233W, strain BNI4, active compounds read low 1.03 | S. cerevisiae deletion strains, locus YNL250W, strain rad50, active compounds read low 0.992 | S. cerevisiae deletion strains, locus YNL271C, strain bni1, active compounds read low 0.978 | S. cerevisiae deletion strains, locus YNL298W, strain CLA4, active compounds read low 0.998 | S. cerevisiae deletion strains, locus YNL307C, strain MCK1, active compounds read low 0.992 | S. cerevisiae deletion strains, locus YNL322C, strain KRE1, active compounds read low 1.02 | S. cerevisiae deletion strains, locus YNR052C, strain pop2, active compounds read low 0.987 | S. cerevisiae deletion strains, locus YOL006C, strain TOP1, active compounds read low 1.07 | S. cerevisiae deletion strains, locus YOL012C, strain htz1 0.994 | S. cerevisiae deletion strains, locus YOL147C, strain pex11, active compounds read low 0.994 | S. cerevisiae deletion strains, locus YOR061W, strain CKA2, active compounds read low 1.01 | S. cerevisiae deletion strains, locus YOR069W, strain VPS5, active compounds read low 1 | S. cerevisiae deletion strains, locus YOR136W, strain idh2, active compounds read low 0.992 | S. cerevisiae deletion strains, locus YOR144C, strain elg1, active compounds read low 0.996 | S. cerevisiae deletion strains, locus YOR184W, strain ser1, active compounds read low 0.964 | S. cerevisiae deletion strains, locus YOR316C, strain cot1, active compounds read low 0.996 | [7] 1.05 | [8] 1.03 | S. cerevisiae deletion strains, locus YPR119W, strain clb2, active compounds read low 0.997 | S. cerevisiae deletion strains, locus YPR141C, strain kar3, active compounds read low 0.99 | S. cerevisiae deletion strains, locus YPR163C, strain tif3, active compounds read low 0.999 | S. cerevisiae deletion strains, locus YPR167C, strain met16, active compounds read low 0.994 | S. cerevisiae deletion strains, strain wtn01, active compounds read low 0.991 | S. cerevisiae strains, strain wild type, active compounds read low 1.01

CC(C)C[C@H](NC(=O)C1OC1C(=O)O)C(=O)NCCCCN=C(N)N (some centres not stated)
inactive: [1] 1.01 | S. cerevisiae deletion strains, locus YAL040C, strain CLN3, active compounds read low 0.949 | S. cerevisiae deletion strains, locus YCL061C, strain MRC1 (second series), active compounds read low 0.993 | [2] 0.989 | S. cerevisiae deletion strains, locus YDR363W, strain ESC2, active compounds read low 1.01 | S. cerevisiae deletion strains, locus YER002W, strain NOP16, active compounds read low 0.985 | [3] 0.988 | [4] 1.04 | [5] 0.997 | [6] 0.998 | S. cerevisiae deletion strains, locus YNL175C, strain NOP13, active compounds read low 0.984 | S. cerevisiae deletion strains, locus YNL197C, strain WHI3, active compounds read low 0.971 | S. cerevisiae deletion strains, locus YNL224C, strain SQS1, active compounds read low 1.01 | S. cerevisiae deletion strains, locus YOR083W, strain WHI5 (second series), active compounds read low 0.979 | [7] 1.02 | [8] 0.995
